Screening results deposited in PubChem by several laboratories.
The sample as a whole holds a higher share of hits than the screen did.
ALR inh – inhibitors of human sulfhydryl oxidase ALR; P55789; purified ALR, DTT oxidation, H2O2 HRP-luminol luminescence; inhibition, % (no concentration beside the values); 290,000 compounds, 3.8% hits; AID 485317;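 active means mean replicate inhibition above about 79%, with every replicate also reaching it, limit read from the data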
Target sequence (P55789 whole entry, looked up): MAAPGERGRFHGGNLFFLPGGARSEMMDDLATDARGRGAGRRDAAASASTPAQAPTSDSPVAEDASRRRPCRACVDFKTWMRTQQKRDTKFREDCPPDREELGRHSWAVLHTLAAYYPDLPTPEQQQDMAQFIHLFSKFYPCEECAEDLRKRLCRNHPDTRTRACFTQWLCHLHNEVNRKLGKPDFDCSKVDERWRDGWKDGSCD
GC-A act – GC-A (human) enzyme activation; P16066; HEK293 GC-A cells, cGMP TR-FRET, EC30 ANP; 0% at EC30 ANP, 100% saturating ANP; activation, % at 10 µM; 370,000 compounds, 0.14% hits; AID 1671463; in the data active means activation above about 40%
HDAC3 inh – blocks human histone deacetylase 3. AID 2718. inhibition, % at 8.3 µM. O15379. 320,000 compounds, 0.15% hits. recombinant HDAC3, fluorogenic peptide/trypsin coupled, fluorescence; in the data active means inhibition above about 26%, passing the limit was not always enough
NPR2 activator – GC-B (human) receptor activation; 370,000 compounds, 0.11% hits; P20594; activation, % at 10 µM; HEK293-GC-B cells, CNP EC30, cGMP TR-FRET; 0% at EC30 CNP, 100% saturating CNP; AID 1920062;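 active means activation at 10 µM reaching about 35% in either raw or pattern-adjusted values, limit read from the data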
Active calls of the source: *.

`Cc1nc2sccn2c(=O)c1S(=O)(=O)N1CCN(c2ccccc2)CC1` gave ALR inh 72, GC-A act -7 and NPR2 activator 0.
Nc1ccc(C(=O)OCCc2ccccc2)cc1 was read as GC-A act 1, HDAC3 inh 1 and NPR2 activator 2.
For COc1ccc(N2CCN(C(c3cccs3)C(C)NC(=O)C(=O)N3CCCCC3)CC2)cc1 (centres undefined) the results were ALR inh 98*, GC-A act 2, HDAC3 inh -4 and NPR2 activator -1.
Cn1c(CCC(N)=O)nnc1SCC(=O)Nc1ccccc1C(=O)NC1CC1 was read as ALR inh -1, GC-A act 4, HDAC3 inh 9 and NPR2 activator -2.
For CCCCn1c(N)c(N(CC(C)C)C(=O)COC(=O)C2(c3ccccc3)CC2)c(=O)[nH]c1=O the results were ALR inh 2, GC-A act -1, HDAC3 inh -6 and NPR2 activator 7.
CNc1nc(-c2ccc3c(c2)CCN3C(=O)c2ccccc2F)cs1 was read as GC-A act 8 and NPR2 activator 8.
COC(=O)C1=C(NC(=O)c2cccc(OC)c2)CCS1 was read as ALR inh 97*, GC-A act 0, HDAC3 inh 2 and NPR2 activator -5.
For N=C1/C(=C\c2ccc(SCc3ccccc3)o2)C(=O)N=C2SC(CC(=O)N3CCOCC3)=NN12 the results were ALR inh 98*, GC-A act 0, HDAC3 inh 5 and NPR2 activator -3.
`O=C(N/N=C\c1ccc2c(c1)OCO2)c1cncc(Br)c1` gave ALR inh 1, GC-A act 1, HDAC3 inh 0 and NPR2 activator 2.
For CS(=O)(=O)N1CCC(C(=O)NCc2ccc(Cl)cc2)CC1 the results were ALR inh 0, GC-A act -2, HDAC3 inh -1 and NPR2 activator 0.
For COc1ccc(/C=C2/N=C3CCCCCN3C2=O)cc1 the results were ALR inh -2, GC-A act -21, HDAC3 inh 1 and NPR2 activator -6.
Screening Cc1nc2ccccn2c1-c1ccnc(=S)[nH]1 returned ALR inh 100*, GC-A act 1, HDAC3 inh 4 and NPR2 activator 1.
Screening CCOc1cc(/C=N\NC(=O)CN2CCOCC2)ccc1OCc1ccc(F)cc1 returned ALR inh 0, GC-A act 3, HDAC3 inh 8 and NPR2 activator 4.
C=CC[C@H]1c2ccccc2[C@H]2N3N=Cc4ccccc4[C@H]3[C@H](CCCC)C(=O)N2N1C(=O)NCc1ccccc1 was read as GC-A act -2 and NPR2 activator -2.
Screening O=C1CCC(C(=O)Nc2ccccc2N2CCOCC2)=NN1 returned ALR inh 19, GC-A act 3, HDAC3 inh -2 and NPR2 activator 13.
Screening O=C(NC1CCCCN(Cc2cccc(Cl)c2)C1=O)c1cccc2nsnc12 (centres undefined) returned GC-A act 1 and NPR2 activator -6.
For Cc1cccc(Nc2nc(-c3cccs3)cs2)n1 the results were ALR inh 94*, GC-A act 19, HDAC3 inh 13 and NPR2 activator -8.
CC(C)C[C@H](NC(=O)c1nc[nH]c1C(=O)N[C@@H](CC(C)C)C(=O)OC(C)(C)C)C(=O)OC(C)(C)C was read as ALR inh 1, GC-A act 3, HDAC3 inh 1 and NPR2 activator 8.
Nc1ncnc2c1nc(Br)n2[C@@H]1O[C@@H]2COP(=O)(O)O[C@H]2[C@H]1O was read as ALR inh 12, GC-A act 4, HDAC3 inh 3 and NPR2 activator 6.
For O=C(O)c1cc(NCc2ccc3c(c2)OCO3)ccc1N1CCOCC1 the results were ALR inh 79*, GC-A act 1, HDAC3 inh -1 and NPR2 activator -2.
Screening COc1ccc(CNC(=O)CS(=O)Cc2nc(-c3ccccc3C)oc2C)cc1 (centres undefined) returned ALR inh 99*, GC-A act -2, HDAC3 inh -3 and NPR2 activator -7.
Screening NC(=O)c1ccc(NC(=O)COC(=O)c2ccc3c(c2)OCCO3)cc1 returned ALR inh -2, GC-A act 2, HDAC3 inh 2 and NPR2 activator -4.
CC(c1c[nH]c2ccccc12)c1cn(C)c2ccccc12 (centres undefined) was read as GC-A act -2 and NPR2 activator -2.
CCN1CCCc2cc(CN(CCN3CCOCC3)C(=S)Nc3cccc(OC)c3)ccc21 was read as ALR inh 87*, GC-A act 4, HDAC3 inh 0 and NPR2 activator -3.
`CC(C)Cc1c(O)nc(SCC(=O)Nc2ccc3c(c2)CCC3)[nH]c1=O` gave ALR inh 99*, GC-A act -3, HDAC3 inh 0 and NPR2 activator 0.
For O=C(Oc1cc(=O)n2ccccc2n1)c1ccccc1 the results were ALR inh 22, GC-A act 3, HDAC3 inh 38* and NPR2 activator 6.
`COc1cc([N+](=O)[O-])ccc1-c1ccc(C(=O)Nc2ccc(NC(C)=O)cc2)o1` gave ALR inh 98*, GC-A act -3, HDAC3 inh 0 and NPR2 activator 0.
`CN(CCO)c1ccc(C=NNc2ccc([N+](=O)[O-])cc2S(=O)(=O)Nc2ccccc2C(=O)O)cc1` gave ALR inh 99*, GC-A act 1, HDAC3 inh inconclusive and NPR2 activator -1.
For CCOC(=O)/C(C#N)=C\C=C1C=CN(C)C=C1 the results were ALR inh 99*, GC-A act -18, HDAC3 inh 13 and NPR2 activator -8.
CN(C)c1ccc2nc3ccc(=[N+](C)C)cc-3sc2c1 was read as ALR inh 99*, GC-A act -164, HDAC3 inh 5 and NPR2 activator -329.
`Cn1nnnc1SCC(=O)Nc1ccccc1[N+](=O)[O-]` gave GC-A act -1, HDAC3 inh 5 and NPR2 activator 0.
`O=S(=O)(Nc1ccc(O)c(NS(=O)(=O)c2ccccc2)c1)c1ccccc1` gave ALR inh 87*, GC-A act 0, HDAC3 inh -3 and NPR2 activator 0.
`COC(=O)/C(=N/Nc1ccccc1C)N1CCCc2ccccc21` gave ALR inh 98*, GC-A act -8, HDAC3 inh -4 and NPR2 activator -1.
Screening CC(C)(C)c1ccc(C(=O)Nc2cccc3c(=O)[nH][nH]c(=O)c23)cc1 returned ALR inh 10, GC-A act 6, HDAC3 inh -4 and NPR2 activator -1.
O=c1[nH]c(/C=C\c2cccc(F)c2)nc(O)c1[N+](=O)[O-] was read as ALR inh 91*, GC-A act 0, HDAC3 inh -4 and NPR2 activator 0.
Screening S=C(Nc1ccccc1Cl)NC1CC2CCCC(C1)N2C1CC1 (centres undefined) returned GC-A act -7, HDAC3 inh 1 and NPR2 activator 1.
For Cc1ccc(C2=NC(C)(C)N=C2SCC(=O)Nc2ccc(Cl)cc2)cc1 the results were GC-A act -1, HDAC3 inh 11 and NPR2 activator 0.
For CC(C)=CCCC(C)CN1CCC(N2CCC(C(=O)N3CCOCC3)CC2)CC1 (centres undefined) the results were ALR inh -2, GC-A act -2, HDAC3 inh -4 and NPR2 activator 4.
